AMA1-RON2 inh: qHTS for Inhibitors of AMA1-RON; Towards Development of Antimalarial Drug Lead: Primary Screen. AlphaScreen AMA1-biotinylated RON2 peptide binding. Potency, µM (doses to about 58.2 µM), for the others: top-dose activity change, negative = inhibition, hits mostly inhibitors. hit rate 0.2% among 360,000. AID 720542, 2013;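 also: 0% = vehicle wells and -100% = peptide control; nearly all actives have a fitted effect of over 45% in size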
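AMA1 (3D7) with his tag at 25 nM final met compounds first, then biotinylated RON2 peptide at 25 nM; detection used donor plus acceptor beads, 10 µg/mL apiece, read by AlphaScreen after 30 min at room temperature.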
NS1 function inh: qHTS Assay for Inhibitors of Influenza NS1 Protein Function. Potency, µM (highest dose often 46.1 µM), without a hit: top-dose activity, positive = more growth. hit rate 0.4% among 270,000; calls by dose curve; also: actives are rising curves; nearly all actives have a fitted effect of over 50% in size
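In this qHTS, NS1 from influenza A is expressed in budding yeast, where it slows growth. Cells are switched from glucose to 2% galactose medium (pH 6.0, -URA), treated with compound, and growth recovery is read at OD600.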
Pf growth 96h: Primary qHTS for delayed death inhibitors of the malarial parasite plastid, 96 hour incubation; hit rate 6.9% among 320,000; AID 504834, 2011; Potency, µM (titrated, usually from 28.7 µM), inactives show top-dose activity change, negative = inhibition, hits mostly inhibitors; P. falciparum luciferase reporter growth, 96 h; also: % is scaled to controls: 0 for no effect and ±100 for the full control effect
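P. falciparum expressing integrated firefly luciferase, in erythrocytes at 2% hematocrit, 0.05% parasitemia, incubated with compounds 96 h at 37 C, 5% CO2. Growth inhibition read as loss of luminescence; two-generation exposure targets delayed-death apicoplast inhibitors.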
Pf growth 48h: Primary qHTS for delayed death inhibitors of the malarial parasite plastid, 48 hour incubation; P. falciparum luciferase growth in erythrocytes, 48 h; Potency, µM (highest dose often 28.7 µM), inactives show at the top dose activity change, negative = inhibition, actives largely listed as inhibitors; hit rate 5.9% among 310,000; AID 504832, 2011; also: % is scaled to controls: 0 for no effect and ±100 for the full control effect
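Erythrocytes infected with P. falciparum carrying an integrated firefly luciferase reporter (2% hematocrit, 0.1% parasitemia final) were exposed to compounds in RPMI 1640 with 0.5% Albumax at 37 C, 5% CO2. Growth inhibition was scored as reduced luminescence.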
Sm TGR inh: qHTS Assay for the Inhibitors of Schistosoma Mansoni Peroxiredoxins | Schistosoma mansoni thioredoxin glutathione reductase (TGR), Q962Y6 | purified TGR, DTNB reduction, TNB absorbance 405 nm | Potency, µM (doses to about 114 µM), for the others: top-dose activity change, negative = inhibition, usual class: inhibitors | hit rate 3% among 360,000; also: % is scaled to controls: 0 for no effect and ±100 for the full control effect; nearly all actives have a fitted effect of over 60% in size
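First, TGR (20 nM dispensed) and NADPH were mixed with compound. Second, a 15 min room-temperature incubation followed. Third, further NADPH and then DTNB were added to start the reaction. Finally, TNB absorbance was monitored kinetically.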
The depositor's hits bear a star; ? = inconclusive; / = no result shown; [ ] = remark or other dose. Only some compounds are listed: those with a hit (about 11% of all), similar ones and a draw of the others. Unless noted, calls follow the shape of the dose curve; as a rule, active = well fitted curve in the direction sought with a large enough effect; inconclusive = small, poorly fitted or top-dose-only effect, or another doubt; inactive = no such curve, though single readings can be large; an effect the other way counts as inactive or inconclusive. Potency is read from the fitted curve at half-maximal effect.

SMILES	AMA1-RON2 inh	NS1 function inh	Pf growth 96h	Pf growth 48h	Sm TGR inh
COc1cc([N+](=O)[O-])ccc1NC(=O)Nc1nc2c(s1)CCCC2	2%	3%	-5%	1.5µM*	3%
Cc1cccc(C(=O)OCC(=O)c2ccc3c(c2)NC(=O)CO3)c1	4%	/	/	/	/
COC(=O)c1ccc(C23CC4(C2)[C@H](CN(C)[C@@H]4c2ccccc2)C3c2ccccc2)cc1 (stereo not given in full)	?	2%	?	?	8%
C#CCOCCOCCOCCNc1nc(N2CCN(C(=O)CCCCCCCCCCNC(=O)Cn3cc(C[C@@H](C)O)nn3)CC2)nc(N2CCN(C(=O)CCCCCCCCCCNC(=O)[C@@H](CCSC)n3cc(CCO)nn3)CC2)n1	-3%	/	0.15µM*	0.19µM*	-6%
O=C(NC1CCCC1)c1cccc2c1C(=O)c1ccc(/C=C/c3ccccc3)cc1S2(=O)=O	-3%	/	1.9µM*	?	?
COC(=O)c1cc(NC(=O)c2cc(-c3ccc(C(F)(F)F)cc3)oc2C(F)(F)F)ccc1N1CCOCC1	-22%	?	1.5µM*	2.1µM*	-1%
COc1ccc(N2c3ccccc3CN(Cc3ccccc3)[C@@H](C)[C@H]2Cc2cccnc2)cc1	14µM*	/	/	/	/
Cc1ccccc1-n1cc(C(=O)c2cc(Cl)ccc2O)cc(C#N)c1=O	0%	-23%	2.6µM*	5.2µM*	-20%
O=C(CSc1nc2ccccc2s1)Nc1ncccn1	-13%	-9%	137%	40%	6%
COc1ccccc1NC(=O)CCc1nc(-c2cccs2)no1	11%	-18%	22%	/	3%
O=C(CCS(=O)(=O)c1ccccc1)N(Cc1cccnc1)c1nc2ccc(Cl)cc2s1	/	/	/	/	1.1µM*
CC(=O)Nc1cccc(OCCCNC(=O)c2cccc3ccccc23)c1	5%	3%	?	-9%	12%
COc1ccc(-n2c(SCC(=O)Nc3cc(C)on3)nc3c([nH]c4ccccc43)c2=O)cc1	38%	?	?	?	6%
O=C(O)c1ccccc1SC1CC(=O)N(C2CCCCC2)C1=O (stereo not given)	-1%	2%	-1%	-1%	4µM*
O=C(NCC1CCCN(C2Cc3ccccc3C2)C1)c1cccs1 (stereo not given)	-13%	13%	2%	0%	?
Nc1cc2c(nc3c4ccccc4c(N)cc3[n+]2-c2cccc3ccccc23)c2ccccc12 (tested in a mixture with another compound)	/	-15%	/	/	/
CCc1oc(C(=O)OC)cc1CSC(=N)N	1%	8%	?	?	20µM*
CCn1c2ccccc2c2cc(/C=N/n3cn[nH]c3=S)ccc21	16%	-126%	8.3µM*	?	-20%
COc1ccc(-c2cc(=O)oc3c(C)c(OCC(=O)NCC4CCC(C(=O)O)CC4)ccc23)cc1 (stereo not given)	9%	20%	13µM*	-34%	-3%
OCC[C@H]1C[C@@H](O)[C@H](O)[C@@]2(Cc3ccccc3CO2)O1	-9%	/	68%	5%	-13%
C=CCCC(=O)Nc1nc(C)c(-c2csc(Nc3cc(Cl)ccc3OC)n2)s1	6%	28%	?	?	12%
CC(=O)Nc1ccc(S(=O)(=O)N(C)CC(=O)OCC(=O)N(CC(C)C)C2CCS(=O)(=O)C2)cc1 (stereo not given)	-3%	/	18%	37%	-1%
C=CCn1c(SCC(=O)N2CC(=O)Nc3ccccc32)nc2scc(-c3ccccc3)c2c1=O	10%	?	4.7µM*	8.3µM*	7%
Cc1cccc(C)c1Cn1c(C)c(C(=O)NCCC#N)sc1=O	1%	/	/	/	/
CCOc1ccc(C(=O)OCC(=O)NCc2ccco2)cc1OCC	-3%	-8%	-12%	-7%	45µM*
SMILES	AMA1-RON2 inh	NS1 function inh	Pf growth 96h	Pf growth 48h	Sm TGR inh
COc1cc(-c2noc(C)c2C#CC2(O)CCCCC2)cc(OC)c1OC	1%	-39%	?	?	?
Cc1ccc(-c2csc(=Nc3ccccc3)n2Cc2ccc3c(c2)OCO3)cc1	/	/	/	/	-10%
Cc1ccc2c(c1)c1c(n2CC(O)Cn2ccnc2C)C(=O)CCC1 (stereo not given)	-9%	4%	0%	?	-5%
Cc1ccccc1NC(=S)c1nc2ccccc2[nH]1	17%[11.6 µM]	-66%	-21%	3.3µM*	0%
COc1ccccc1CCNC(=O)C1CCC(=O)N(Cc2ccccc2OC)C1 (stereo not given)	-8%	5%	2%	-5%	0%
COc1ccc(/C=C(/NC(=O)c2cccs2)C(=O)NC(C)(C)C)cc1OC	5%	-8%	9.3µM*	11%	1%
C/C(=N/Nc1ccc([N+](=O)[O-])cc1)c1c[nH]c2ccccc12	-26%	-75%	?	1%	-3%
CN1C(=O)N(C)C(=O)C2(Cc3cc(NC(=O)c4ccc(F)cc4)ccc3N3CCCC32)C1=O (stereo not given)	-6%	?	15µM*	?	40µM*
C=CCn1c(SC(F)F)nc2scc(-c3ccco3)c2c1=O	-7%	-25%	5%	2%	50µM*
COc1ccccc1NC(=O)c1cc(-c2cc(OC)c(OC)c(OC)c2)nc2ccccc12	-2%	10%	?	4.7µM*	3%
O=C(NCCS(=O)(=O)N1CCN(c2ccccc2F)CC1)c1ccc(Br)cc1	4%	7%	-14%	34%	2%
CCOC(=O)N1CCC(NC(=O)Cc2ccccc2)CC1	-21%	1%	-21%	25%	-21%
CC(=O)c1cccc(OCc2cc(C(=O)N3C[C@H]4CC[C@H]3C4)no2)c1	26%	-33%	?	41%	7%
COC12C(COC(N)=O)C3=C(C(=O)C(C)=C(N)C3=O)N1CC1C2N1C (stereo not given)	7%	2%	?	0.93µM*	13µM*
OC1(c2cccs2)CN(c2ccc(Cl)cc2)C2=[N+]1CCCC2 (stereo not given)	-11%	/	?	?	2%
CCOC(=O)c1sc(NC(=O)CNCc2cccnc2)c(C(=O)OCC)c1C	46%	/	?	?	-16%
COc1ccc(C(CNC(=O)c2cc(C)oc2C)N2CCOCC2)cc1 (stereo not given)	-14%	5%	13%	-1%	28µM*
O=[N+]([O-])c1ccc(NN=Cc2cccc(O)c2)nc1	7%	/	/	/	/
Cc1nc2c(c(C)c1CCC(=O)NCc1ccccc1)c(=O)n(C)c(=O)n2C	/	/	/	/	-2%
CCOc1cc(N2CCOCC2)c(OCC)cc1NC(=O)Cc1ccc(OC)c(OC)c1	-9%	2%	180%	9.3µM*	-1%
O=C(C[n+]1cccc2ccccc21)c1ccccc1	2%	23%	13µM*	?	-5%
Cc1ccc(Cl)cc1NC(=O)CON=C(N)c1ccccc1	-8%	/	4%	4%	2%
Cc1ccc(N(CC(=O)N2CCc3ccccc32)C2=NC(=O)CS2)cc1	3%	-5%	9.3µM*	/	0%[11.4 µM]
CC(Sc1nnnn1-c1ccc(O)cc1)c1nc2ccccc2c(=O)[nH]1 (stereo not given)	6%	-3%	3%	-7%	4%
COc1cccc(CNC(=O)c2cc(-c3cccs3)nc3ccccc23)c1	/	/	/	/	-1%
CNC1(C)[C@H]2CC[C@H](C2)C1(C)C (stereo not given in full)	-1%	/	/	/	/

Source: PubChem (National Center for Advancing Translational Sciences (NCATS))
